Source: the supplement of paper PMC10849652
Targets with a hit are over-represented here; the source holds about 8,800 in all. About 0.5% of all pairs of compound and target were hits. Unmarked numbers belong to inactive results.

Assays:
Assay in all cases: log2 fold change, soluble protein after heating vs DMSO (PISA); higher = thermal stabilisation; K562 lysate, 10 uM; active = over 0.2 and 3.5 SD of the protein, either way, in both replicates (recomputed)
erlotinib = compound: C#Cc1cccc(Nc2ncnc3cc(OCCOC)c(OCCOC)cc23)c1 [erlotinib]
In short: (§1)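 To prepare the extract, K562 pellets were dounce-homogenised in PBS pH 7.4 with 1 mM MgCl2, giving crude material at 1 mg/mL protein. This was treated with 10 μM compound for 30 min, then heated in aliquots for 3 min over 48°C-58°C before pooling and addition of NP-40 to 0.5% at 4°C. Centrifugation at 21,000xg for 90 min left soluble protein in the supernatant, which TMTpro 16plex LC-MS/MS quantified with equalised channel sums. Results are log-two fold changes in thermal stability compared with solvent controls, from duplicates.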

[1] = compound: C/C(=N\NC(=O)C1=CC(=CC=C1)S(=O)(=O)N2CCOCC2)/C3=C(C=CC(=C3)Cl)O
In short: as §1

[2] = compound: C1=CC(=CC=C1C2=NC3=C(N2)C=C(C=C3)C(=O)N)OC4=CC=C(C=C4)Cl
In short: as §1

[3] = compound: C1=CC2=C(C=CC(=C2)/C=C\3/C(=O)NC(=NCC4=CC=CS4)S3)N=C1
In short: as §1

[4] = compound: C1=CC2=NC=CN=C2C=C1/C=C/3\C(=O)NC(=O)S3
In short: as §1

[5] = compound: C1=CC=C(C=C1)C2=NC(=C(N2)C3=CC=NC=C3)C4=CC(=C(C=C4)Cl)O
In short: as §1

[6] = compound: C1=CC=C2C(=C1)C3=NNC4=CC=CC(=C43)C2=O
In short: as §1

[7] = compound: C1CCN(C1)C(=O)NC2=CC=CC(=C2)NC3=NC=C(C(=N3)NCCC4=CN=CN4)Br
In short: as §1

[8] = compound: C1CN(CCC1(CC2=CC=C(C=C2)Cl)N)C3=NC=NC4=C3C=CN4
In short: as §1

IRAK-1-4 Inhibitor I = compound: C1COCCN1CCN2C3=CC=CC=C3N=C2NC(=O)C4=CC(=CC=C4)[N+](=O)[O-] [IRAK-1-4 Inhibitor I]
In short: as §1

UniProt P31146, sequence (P31146 whole entry, looked up): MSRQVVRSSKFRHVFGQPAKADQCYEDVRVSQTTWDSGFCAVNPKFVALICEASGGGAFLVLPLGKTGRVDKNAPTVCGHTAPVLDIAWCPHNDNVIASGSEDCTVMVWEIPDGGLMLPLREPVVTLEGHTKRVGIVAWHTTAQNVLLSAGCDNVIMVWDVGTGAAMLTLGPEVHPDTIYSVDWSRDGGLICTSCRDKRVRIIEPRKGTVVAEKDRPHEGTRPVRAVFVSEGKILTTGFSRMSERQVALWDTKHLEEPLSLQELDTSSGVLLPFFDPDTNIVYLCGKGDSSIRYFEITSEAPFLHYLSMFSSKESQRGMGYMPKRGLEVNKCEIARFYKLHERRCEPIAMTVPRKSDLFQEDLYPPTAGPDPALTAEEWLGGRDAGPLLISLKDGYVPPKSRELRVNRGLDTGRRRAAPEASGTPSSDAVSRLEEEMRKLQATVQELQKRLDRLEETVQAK
UniProt Q14203, sequence (Q14203 whole entry, looked up): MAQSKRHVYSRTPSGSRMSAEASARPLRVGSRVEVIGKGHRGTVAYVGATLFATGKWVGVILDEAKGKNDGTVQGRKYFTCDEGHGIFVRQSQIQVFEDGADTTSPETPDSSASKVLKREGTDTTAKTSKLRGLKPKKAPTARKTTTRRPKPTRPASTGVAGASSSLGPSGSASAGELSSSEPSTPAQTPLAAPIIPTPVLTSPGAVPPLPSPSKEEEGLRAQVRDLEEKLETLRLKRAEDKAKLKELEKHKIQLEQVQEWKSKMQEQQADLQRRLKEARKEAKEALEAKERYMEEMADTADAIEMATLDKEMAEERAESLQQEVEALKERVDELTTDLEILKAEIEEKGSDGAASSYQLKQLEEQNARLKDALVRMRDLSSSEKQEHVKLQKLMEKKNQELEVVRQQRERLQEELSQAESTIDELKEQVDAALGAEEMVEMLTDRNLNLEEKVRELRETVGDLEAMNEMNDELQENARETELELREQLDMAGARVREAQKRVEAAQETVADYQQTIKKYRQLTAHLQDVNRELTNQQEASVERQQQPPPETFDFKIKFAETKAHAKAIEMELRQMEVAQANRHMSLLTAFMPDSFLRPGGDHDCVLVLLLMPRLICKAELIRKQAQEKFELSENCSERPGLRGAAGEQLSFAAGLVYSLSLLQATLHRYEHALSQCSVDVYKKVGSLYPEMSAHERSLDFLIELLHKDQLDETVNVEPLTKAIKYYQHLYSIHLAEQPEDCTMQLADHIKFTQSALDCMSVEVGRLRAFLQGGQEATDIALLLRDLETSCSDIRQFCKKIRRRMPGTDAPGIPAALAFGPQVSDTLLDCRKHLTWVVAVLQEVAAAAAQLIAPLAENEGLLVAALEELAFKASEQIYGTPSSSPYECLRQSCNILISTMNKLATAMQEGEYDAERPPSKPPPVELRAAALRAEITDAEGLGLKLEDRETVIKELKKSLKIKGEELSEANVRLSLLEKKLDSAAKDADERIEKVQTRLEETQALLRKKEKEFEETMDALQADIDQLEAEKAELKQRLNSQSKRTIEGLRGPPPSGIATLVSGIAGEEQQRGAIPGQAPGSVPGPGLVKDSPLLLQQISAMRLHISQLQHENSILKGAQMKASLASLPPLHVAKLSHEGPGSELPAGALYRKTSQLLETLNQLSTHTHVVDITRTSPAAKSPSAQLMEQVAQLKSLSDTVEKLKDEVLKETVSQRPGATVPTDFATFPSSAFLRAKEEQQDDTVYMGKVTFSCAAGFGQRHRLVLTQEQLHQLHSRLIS
UniProt Q9H9E3, sequence (Q9H9E3 whole entry, looked up): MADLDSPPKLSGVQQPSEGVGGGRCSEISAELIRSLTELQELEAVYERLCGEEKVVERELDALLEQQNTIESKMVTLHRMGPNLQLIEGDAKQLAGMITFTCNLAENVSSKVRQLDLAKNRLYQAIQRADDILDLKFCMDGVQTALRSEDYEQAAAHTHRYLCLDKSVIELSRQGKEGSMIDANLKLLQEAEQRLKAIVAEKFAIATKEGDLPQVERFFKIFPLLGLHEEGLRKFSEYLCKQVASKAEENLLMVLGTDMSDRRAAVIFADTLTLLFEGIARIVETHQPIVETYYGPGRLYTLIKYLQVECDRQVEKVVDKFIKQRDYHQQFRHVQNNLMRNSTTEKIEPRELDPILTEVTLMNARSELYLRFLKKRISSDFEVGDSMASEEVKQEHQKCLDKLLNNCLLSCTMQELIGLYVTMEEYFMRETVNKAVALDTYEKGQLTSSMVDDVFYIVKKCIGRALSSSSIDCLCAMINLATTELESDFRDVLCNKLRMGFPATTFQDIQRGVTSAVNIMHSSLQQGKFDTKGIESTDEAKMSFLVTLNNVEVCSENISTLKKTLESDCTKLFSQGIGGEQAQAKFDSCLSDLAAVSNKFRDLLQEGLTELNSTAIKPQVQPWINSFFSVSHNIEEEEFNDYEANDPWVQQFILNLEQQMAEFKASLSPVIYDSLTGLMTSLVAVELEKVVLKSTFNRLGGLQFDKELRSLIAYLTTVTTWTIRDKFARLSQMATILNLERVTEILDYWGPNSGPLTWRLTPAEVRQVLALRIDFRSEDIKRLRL
UniProt Q07973, sequence (Q07973 whole entry, looked up): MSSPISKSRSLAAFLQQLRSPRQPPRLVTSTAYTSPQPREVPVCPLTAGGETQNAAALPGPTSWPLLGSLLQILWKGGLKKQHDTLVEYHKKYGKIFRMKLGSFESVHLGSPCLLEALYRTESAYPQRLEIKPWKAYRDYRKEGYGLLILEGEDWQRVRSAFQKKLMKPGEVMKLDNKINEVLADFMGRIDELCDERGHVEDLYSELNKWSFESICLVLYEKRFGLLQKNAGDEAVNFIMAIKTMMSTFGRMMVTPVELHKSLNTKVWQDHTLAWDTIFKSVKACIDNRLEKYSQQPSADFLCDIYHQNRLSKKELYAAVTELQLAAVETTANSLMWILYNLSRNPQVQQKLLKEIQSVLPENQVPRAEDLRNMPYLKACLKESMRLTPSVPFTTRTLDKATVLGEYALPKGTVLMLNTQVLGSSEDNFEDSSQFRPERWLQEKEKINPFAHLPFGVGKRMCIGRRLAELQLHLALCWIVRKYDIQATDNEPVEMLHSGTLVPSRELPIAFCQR
UniProt Q96JB2, sequence (Q96JB2 whole entry, looked up): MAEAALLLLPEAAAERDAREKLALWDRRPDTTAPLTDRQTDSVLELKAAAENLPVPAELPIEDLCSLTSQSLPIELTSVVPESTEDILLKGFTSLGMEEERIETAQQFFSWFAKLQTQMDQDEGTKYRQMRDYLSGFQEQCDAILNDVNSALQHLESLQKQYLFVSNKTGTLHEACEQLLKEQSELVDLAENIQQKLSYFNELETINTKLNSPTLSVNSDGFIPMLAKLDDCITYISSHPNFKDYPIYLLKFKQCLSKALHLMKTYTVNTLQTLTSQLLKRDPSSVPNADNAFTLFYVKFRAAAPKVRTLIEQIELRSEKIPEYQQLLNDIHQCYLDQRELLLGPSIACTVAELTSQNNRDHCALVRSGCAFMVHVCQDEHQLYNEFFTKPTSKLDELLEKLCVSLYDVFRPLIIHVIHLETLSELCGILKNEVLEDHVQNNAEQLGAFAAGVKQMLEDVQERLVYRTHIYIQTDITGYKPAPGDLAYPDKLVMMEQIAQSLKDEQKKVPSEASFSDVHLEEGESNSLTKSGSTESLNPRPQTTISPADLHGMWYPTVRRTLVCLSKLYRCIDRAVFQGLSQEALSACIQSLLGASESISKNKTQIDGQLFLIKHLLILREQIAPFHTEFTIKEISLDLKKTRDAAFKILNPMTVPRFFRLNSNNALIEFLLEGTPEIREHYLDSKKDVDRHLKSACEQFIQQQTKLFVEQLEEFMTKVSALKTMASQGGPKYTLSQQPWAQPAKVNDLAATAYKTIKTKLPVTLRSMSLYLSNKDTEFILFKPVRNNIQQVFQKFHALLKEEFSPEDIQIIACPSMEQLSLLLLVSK
UniProt Q8WWK9, sequence (Q8WWK9 whole entry, looked up): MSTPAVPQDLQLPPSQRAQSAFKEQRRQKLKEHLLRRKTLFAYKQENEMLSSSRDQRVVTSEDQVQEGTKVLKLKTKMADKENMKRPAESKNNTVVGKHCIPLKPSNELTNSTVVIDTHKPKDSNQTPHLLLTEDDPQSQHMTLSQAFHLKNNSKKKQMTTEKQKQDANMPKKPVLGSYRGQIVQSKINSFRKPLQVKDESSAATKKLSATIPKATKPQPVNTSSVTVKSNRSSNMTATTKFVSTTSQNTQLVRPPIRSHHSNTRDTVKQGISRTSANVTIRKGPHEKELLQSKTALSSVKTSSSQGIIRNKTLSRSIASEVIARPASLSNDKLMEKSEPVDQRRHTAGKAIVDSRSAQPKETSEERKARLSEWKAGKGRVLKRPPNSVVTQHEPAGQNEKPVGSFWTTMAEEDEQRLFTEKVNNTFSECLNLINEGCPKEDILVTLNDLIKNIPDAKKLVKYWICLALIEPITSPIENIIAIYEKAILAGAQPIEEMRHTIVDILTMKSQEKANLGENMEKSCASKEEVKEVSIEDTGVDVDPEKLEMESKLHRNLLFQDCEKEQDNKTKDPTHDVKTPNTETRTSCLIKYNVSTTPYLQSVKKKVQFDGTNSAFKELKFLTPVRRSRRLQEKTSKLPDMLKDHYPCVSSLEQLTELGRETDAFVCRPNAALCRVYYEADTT
UniProt P17661, sequence (P17661 whole entry, looked up): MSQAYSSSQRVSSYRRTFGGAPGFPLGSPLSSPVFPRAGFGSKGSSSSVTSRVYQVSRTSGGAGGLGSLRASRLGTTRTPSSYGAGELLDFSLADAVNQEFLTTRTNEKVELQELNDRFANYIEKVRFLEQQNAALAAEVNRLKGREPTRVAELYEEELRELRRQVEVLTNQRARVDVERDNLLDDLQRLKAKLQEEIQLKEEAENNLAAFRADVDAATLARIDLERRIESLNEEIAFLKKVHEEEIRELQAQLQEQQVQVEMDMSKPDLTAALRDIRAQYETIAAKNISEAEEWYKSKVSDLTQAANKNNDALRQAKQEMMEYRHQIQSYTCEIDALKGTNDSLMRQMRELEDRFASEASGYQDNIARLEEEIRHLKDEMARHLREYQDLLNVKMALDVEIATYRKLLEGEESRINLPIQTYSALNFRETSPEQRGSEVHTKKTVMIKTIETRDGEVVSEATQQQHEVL

| Target | log2 fold change (erlotinib) | log2 fold change [1] | log2 fold change [2] | log2 fold change [3] | log2 fold change [4] | log2 fold change [5] | log2 fold change [6] | log2 fold change [7] | log2 fold change [8] | log2 fold change (IRAK-1-4 Inhibitor I) |
| --- | --- | --- | --- | --- | --- | --- | --- | --- | --- | --- |
| COG3 (UniProt Q96JB2) | 0.045 | 0.053 | -0.037 | -0.049 | -0.008 | -0.022 | -0.056 | -0.02 | -0.01 | 0.012 |
| DHCR7 (UniProt Q9UBM7) | -0.051 | 0.081 | -0.153 | -0.016 | 0.033 | -0.024 | -0.019 | -0.058 | 0.075 | 0.007 |
| DERA (UniProt Q9Y315) | -0.008 | 0.008 | 0.028 | 0.014 | 0.015 | 0.001 | 0.019 | 0.013 | 0.023 | 0.002 |
| DES (UniProt P17661) | 0.014 | 0.012 | 0.023 | -0.074 | -0.016 | -0.026 | -0.018 | 0.048 | 0.1 | 0.09 |
| CHML (UniProt P26374) | -0.03 | -0.031 | 0.028 | -0.026 | -0.013 | -0.021 | -0.004 | -0.033 | -0.001 | -0.012 |
| CORO1A (UniProt P31146) | 0.077 | 0.086 | -0.032 | 0.036 | -0.022 | 0.005 | 0.009 | 0.155 | -0.031 | 0.021 |
| CUEDC2 (UniProt Q9H467) | -0.011 | 0.044 | 0.032 | 0.035 | -0.02 | 0 | -0.039 | 0.029 | -0.106 | 0.013 |
| CKS1B (UniProt P61024) | -0.058 | -0.097 | -0.037 | 0.042 | 0.008 | 0.121 | 0.092 | 0.038 | -0.012 | -0.018 |
| CSNK1A1 (UniProt P48729) | -0.027 | -0.106 | 0.093 | 0.028 | 0.013 | 0.217 | 0.406 (active) | -0.082 | -0.032 | -0.038 |
| CYP24A1 (UniProt Q07973) | 0.015 | 0.058 | 0.148 | -0.09 | -0.083 | -0.008 | -0.135 | -0.05 | -0.011 | 0.07 |
| DLGAP5 (UniProt Q15398) | -0.015 | 0.023 | -0.006 | -0.024 | -0.02 | 0.026 | -0.021 | -0.013 | -0.013 | -0.009 |
| COG4 (UniProt Q9H9E3) | 0.029 | -0.015 | -0.05 | -0.015 | -0.018 | 0.008 | -0.057 | 0.011 | 0.039 | 0.009 |
| CHFR (UniProt Q96EP1) | -0.011 | 0.179 | 0.066 | -0.068 |  | -0.027 | 0.257 | -0.023 | -0.013 | -0.011 |
| CKAP2 (UniProt Q8WWK9) | 0 | -0.158 | -0.062 | -0.148 | -0.015 | 0.006 | -0.611 (active) | -0.007 | 0.046 | 0.014 |
| CMPK2 (UniProt Q5EBM0) | -0.019 | 0.07 | 0.006 | -0.035 | -0.016 | 0.004 | -0.038 | -0.03 | 0.031 | 0.024 |
| DOK1 (UniProt Q99704) | -0.024 | 0.051 | 0.023 | 0.015 | 0.002 | -0.041 | -0.02 | 0.021 | 0.06 | 0.021 |
| CORO7 (UniProt P57737) | -0.001 | 0.01 | 0.291 | -0.089 |  | -0.023 | -0.047 | -0.07 | 0.064 | 0.091 |
| DPY19L3 (UniProt Q6ZPD9) | -0.131 | 0.007 | -0.097 | 0.101 | 0.211 |  | -0.2 | 0.005 | 0.008 |  |
| CNK3/IPCEF1 isoform 2 (UniProt G9CGD6) | 0.065 | -0.008 | 0.038 | -0.082 |  | -0.051 | 0.053 | 0.014 | -0.048 | 0.105 |
| DDA1 (UniProt Q9BW61) | -0.004 | -0.001 | 0.036 | -0.03 | 0.008 | -0.093 | 0.016 | -0.017 | -0.01 | 0.012 |
| CNOT6L (UniProt Q96LI5) | -0.011 | 0 | 0.007 | -0.02 | 0.007 | -0.04 | -0.042 | -0.018 | -0.012 | 0.002 |
| DAZAP1 (UniProt Q96EP5) | -0.017 | 0.008 | 0.03 | 0.023 | 0.026 | 0.017 | -0.047 | 0.02 | -0.004 | 0.012 |
| CIC (UniProt I3L2J0) | 0.013 | -0.248 | 0.079 | 0.122 | 0.027 | -0.047 | -0.062 | 0.005 | -0.04 | 0.04 |
| COQ8A (UniProt Q8NI60) | 0.154 | 0.014 | -0.057 | 0.008 | -0.083 | 0.029 | 0.105 | -0.01 | 0.007 | -0.034 |
| CLIC2 (UniProt O15247) | 0.036 | 0.022 | -0.005 | -0.03 | -0.014 | -0.014 | -0.014 | 0.019 | 0.015 | 0.006 |
| DNA2 (UniProt P51530) | -0.019 | 0.071 | -0.054 | -0.163 |  | -0.032 | 0.044 | 0.027 | 0.077 | -0.033 |
| DNAH10 (UniProt Q8IVF4) | 0.003 | 0.047 | -0.059 | -0.053 | -0.026 | 0.026 | -0.043 | 0.012 | 0.036 | 0.054 |
| CLUH (UniProt O75153) | -0.011 | 0.018 | -0.006 | 0.051 | 0.21 | -0.013 | -0.014 | -0.009 | -0.005 | -0.007 |
| CNTN4 (UniProt Q8IWV2) | 0.053 | 0.063 | 0.138 | -0.03 | 0.053 | 0.046 | -0.203 | -0.124 | 0.138 | 0.119 |
| DCTN1 (UniProt Q14203) | 0.007 | -0.001 | -0.001 | -0.001 | 0.019 | -0.001 | -0.023 | 0 | -0.003 | -0.005 |
